{"source": "paper PMC5540273", "about": "(PLoS ONE, 2017);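 note: kd values determined as follow-up on hits from a single-replicate KINOMEscan panel screen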", "data": [{"test_system": "CSNK1A1", "units": {"Kd": "nM"}, "values": [{"smiles": "Fc1ccc(-c2nc3n(c2-c2ccncc2)CCS3)cc1", "note": "[GI98581]", "Kd": 260}, {"smiles": "Nc1nccc(-c2c(-c3ccc(F)cc3)ncn2C2CCN(Cc3ccccc3)CC2)n1", "note": "[SB-219980]", "Kd": 41}, {"smiles": "Fc1ccc(-c2nc[nH]c2-c2ccncc2)cc1", "note": "[SB-217360]", "Kd": 87}]}, {"test_system": "CSNK1D", "units": {"Kd": "nM"}, "values": [{"smiles": "Cc1nccc(-c2c(-c3ccc(F)cc3)ncn2CCCN2CCOCC2)n1.Cl", "note": "[SB-282975]", "Kd": 75}, {"smiles": "Fc1ccc(-c2nc3n(c2-c2ccncc2)CCS3)cc1", "note": "[GI98581]", "Kd": 83}, {"smiles": "Nc1nccc(-c2c(-c3ccc(F)cc3)ncn2C2CCN(Cc3ccccc3)CC2)n1", "note": "[SB-219980]", "Kd": 7.5}, {"smiles": "COC(=O)C(NC(=O)NC1CCN(c2ccnc(Nc3ccc(F)cc3)n2)C1)c1ccccc1", "note": "(stereo not shown) [GSK1379712]", "Kd": "> 10000"}, {"smiles": "Fc1ccc(-c2nn3cccc(F)c3c2-c2ccncc2)cc1", "note": "[GW475620]", "Kd": 77}, {"smiles": "Fc1ccc(-c2nc[nH]c2-c2ccncc2)cc1", "note": "[SB-217360]", "Kd": 41}, {"smiles": "CCCCc1nn2ncccc2c1-c1ccnc(NC2CC2)n1", "note": "[GW684374]", "Kd": 480}, {"smiles": "Cc1cccc2c(-c3ccncn3)c(-c3ccc(F)cc3)nn12", "note": "[GW515532]", "Kd": 1200}]}, {"test_system": "CSNK1E", "units": {"Kd": "nM"}, "values": [{"smiles": "Cc1nccc(-c2c(-c3ccc(F)cc3)ncn2CCCN2CCOCC2)n1.Cl", "note": "[SB-282975]", "Kd": 460}, {"smiles": "Fc1ccc(-c2nc3n(c2-c2ccncc2)CCS3)cc1", "note": "[GI98581]", "Kd": 180}, {"smiles": "Nc1nccc(-c2c(-c3ccc(F)cc3)ncn2C2CCN(Cc3ccccc3)CC2)n1", "note": "[SB-219980]", "Kd": 24}, {"smiles": "CC(=O)c1c(C)c2cnc(Nc3ccc(N4CCNCC4)cn3)nc2n(C2CCCC2)c1=O", "Kd": "> 10000"}, {"smiles": "Fc1ccc(-c2nn3cccc(F)c3c2-c2ccncc2)cc1", "note": "[GW475620]", "Kd": 220}, {"smiles": "Fc1ccc(-c2nc[nH]c2-c2ccncc2)cc1", "note": "[SB-217360]", "Kd": 140}, {"smiles": "CCCCc1nn2ncccc2c1-c1ccnc(NC2CC2)n1", "note": "[GW684374]", "Kd": 2900}, {"smiles": "Cc1cccc2c(-c3ccncn3)c(-c3ccc(F)cc3)nn12", "note": "[GW515532]", "Kd": 3400}]}, {"test_system": "CSNK1G3", "units": {"Kd": "µM"}, "values": [{"smiles": "CNCc1ccc2nc(NC(=O)c3ccc(C(C)(C)C)cc3)cn2c1", "Kd": "> 10"}, {"smiles": "O=C1NC(=O)C(c2ccc(Cl)cc2)=C1Nc1cccc(Cl)c1", "note": "[SB-317651]", "Kd": "> 10"}, {"smiles": "Cc1cccc2c(-c3ccncn3)c(-c3ccc(F)cc3)nn12", "note": "[GW515532]", "Kd": "> 10"}]}]}
